Compounds without any hit were thinned out: in the full panel of roughly 79,000, 15% have a hit. Values without a mark were called inactive. Calls of active or inactive are those of the source. Rule as the data show it: active = growth inhibition above about 70%; inactive = the rest.
Experiments:
[1] = NCI Yeast Anticancer Drug Screen. Data for the rad52 strain (AID 147);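 also: 0% = growth of vehicle-treated control cultures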; conditions: S. cerevisiae rad52 mutant growth inhibition, active compounds read high
In short: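 The repair-mutant yeast strain was incubated with compounds, then growth was read and inhibition derived relative to vehicle.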

[2] = NCI Yeast Anticancer Drug Screen. Data for the wt1 strain (AID 149);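 also: 0% = growth of vehicle-treated wt1 cultures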; conditions: S. cerevisiae wt1 strain (SPY 50644) growth inhibition, active compounds read high
In short: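 Vehicle-normalised growth inhibition; strain wt1; compound exposure.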

[3] = NCI Yeast Anticancer Drug Screen. Data for the rad50EPP+ strain (AID 151);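 also: 0% = growth of vehicle-treated control cultures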; conditions: S. cerevisiae rad50 mutant strain, active compounds read high
In short: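 Vehicle-normalised growth inhibition; rad50EPP+ yeast strain, altered in DNA damage repair, compound-treated.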

[4] = NCI Yeast Anticancer Drug Screen. Data for the mgt1 strain (AID 153); conditions: S. cerevisiae mgt1 mutant growth inhibition, active compounds read high
In short: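 Vehicle-normalized growth inhibition is determined in mgt1 yeast, a strain selected for a defined alteration in DNA repair or cell cycle control.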

[5] = NCI Yeast Anticancer Drug Screen. Data for the rad50 strain (AID 155);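 also: 0% = growth of vehicle-only cultures of the same strain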; conditions: S. cerevisiae rad50 strain growth inhibition, active compounds read high
In short: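 A DNA repair-deficient yeast mutant serves as the test organism; compound-induced growth inhibition is calculated against vehicle-treated cells.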

[6] = NCI Yeast Anticancer Drug Screen. Data for the mec2-1 strain (AID 157); conditions: S. cerevisiae mec2-1 strain, active compounds read high
In short: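 Mutant yeast (mec2-1) grown with compound; growth inhibition relative to vehicle control reported.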

[7] = NCI Yeast Anticancer Drug Screen. Data for the rad14 strain (AID 159);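 also: 0% = growth of vehicle-treated control cultures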; conditions: S. cerevisiae rad14 strain growth inhibition, active compounds read high
In short: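 Vehicle-treated cultures served as the baseline for growth inhibition of a DNA repair-mutant yeast strain exposed to each compound.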

[8] = NCI Yeast Anticancer Drug Screen. Data for the sgs1 mgt1 strain (AID 161);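 also: 0% = growth of cultures given vehicle only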; conditions: S. cerevisiae sgs1 mgt1 strain, active compounds read high
In short: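 Yeast cells carrying a defined DNA-repair defect were exposed to test compounds. Growth inhibition was measured relative to vehicle-treated controls.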

[9] = NCI Yeast Anticancer Drug Screen. Data for the CLN2oe strain (AID 163);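 also: 0% = growth of vehicle-only control cultures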; conditions: S. cerevisiae CLN2oe strain, active compounds read high
In short: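 Compounds are applied to yeast harbouring a defined cell-cycle control change; reduced growth compared with vehicle-treated controls gives the value.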

[10] = NCI Yeast Anticancer Drug Screen. Data for the cln2 rad14 strain (AID 165);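 also: 0% = growth equal to vehicle treated cultures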; conditions: S. cerevisiae cln2 rad14 strain, active compounds read high
In short: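 Readout is yeast growth inhibition versus vehicle-treated controls, using a strain with cln2 and rad14 alterations exposed to compound.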

[11] = NCI Yeast Anticancer Drug Screen. Data for the bub3 strain (AID 167); conditions: S. cerevisiae bub3 mutant strain, active compounds read high
In short: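 Inhibition values come from growth of compound-treated mutant yeast normalised to vehicle-treated controls.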

[12] = NCI Yeast Anticancer Drug Screen. Data for the wt2 strain (AID 169);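 also: 0% = growth of vehicle-treated yeast cultures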; conditions: S. cerevisiae wt2 strain growth inhibition, active compounds read high
In short: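 Against vehicle-treated controls, the growth of yeast exposed to each compound was compared, and the inhibition was recorded.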

[13] = NCI Yeast Anticancer Drug Screen. Data for the mlh1 strain (AID 171);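 also: 0% = growth of vehicle-treated control cultures of the same strain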; conditions: S. cerevisiae mlh1 strain growth inhibition, active compounds read high
In short: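 Measured: yeast growth. Reference: vehicle-treated controls. Organism: strain with a defined alteration affecting DNA damage repair or cell cycle control, treated with compound.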

[14] = NCI Yeast Anticancer Drug Screen. Data for the sgs1 strain (AID 173);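 also: 0% = growth of vehicle-only control cultures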; conditions: S. cerevisiae sgs1 mutant, active compounds read high
In short: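 Each compound was added to cultures of the altered yeast strain. Growth was recorded, and inhibition was derived by comparison with vehicle controls.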

[15] = NCI Yeast Anticancer Drug Screen. Data for the mlh1 rad18 strain (AID 175); conditions: S. cerevisiae mlh1 rad18 strain growth inhibition, active compounds read high
In short: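 Genetically defined yeast (DNA repair-deficient) exposed to compounds; growth inhibition determined relative to vehicle.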

[16] = NCI Yeast Anticancer Drug Screen. Data for the rad18 strain (AID 177); conditions: S. cerevisiae rad18 mutant growth inhibition, active compounds read high
In short: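 Vehicle-treated cultures served as the baseline for scoring compound-induced growth inhibition in DNA-repair-mutant yeast.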

[17] = at 5.0 µM (retest, dose inferred, filed as 0.5)
[18] = at 50.0 µM (retest, dose inferred, filed as 5.0)

CC1=C(SCc2ccccc2)C(=O)c2ccccc2C1=O
growth inhibition ([1]; at 1.2 µM): -28%
growth inhibition ([1]; at 3.7 µM): -24%
growth inhibition ([1]; at 11.0 µM): 4%
growth inhibition ([1]; at 33.0 µM): 81% (active)
growth inhibition ([1]; at 100.0 µM): 90% (active)
growth inhibition ([2]; at 1.2 µM): -15%
growth inhibition ([2]; at 3.7 µM): -15%
growth inhibition ([2]; at 11.0 µM): -7%
growth inhibition ([2]; at 33.0 µM): 64%
growth inhibition ([2]; at 100.0 µM): 91% (active)
growth inhibition ([3]; at 1.2 µM): -28%
growth inhibition ([3]; at 3.7 µM): -20%
growth inhibition ([3]; at 11.0 µM): -4%
growth inhibition ([3]; at 33.0 µM): 35%
growth inhibition ([3]; at 100.0 µM): 59%
growth inhibition ([4]; at 1.2 µM): -74%
growth inhibition ([4]; at 3.7 µM): -64%
growth inhibition ([4]; at 11.0 µM): -51%
growth inhibition ([4]; at 33.0 µM): 43%
growth inhibition ([4]; at 100.0 µM): 89% (active)
growth inhibition ([5]; at 1.2 µM): -12%
growth inhibition ([5]; at 3.7 µM): -22%
growth inhibition [5, 17]: 99% (active)
growth inhibition ([5]; at 11.0 µM): 8%
growth inhibition ([5]; at 33.0 µM): 81% (active)
growth inhibition [5, 18]: 91% (active)
growth inhibition ([5]; at 50.0 µM): 68.9%
growth inhibition ([5]; at 100.0 µM): 87% (active)
growth inhibition ([6]; at 1.2 µM): -78%
growth inhibition ([6]; at 3.7 µM): -69%
growth inhibition [6, 17]: 98% (active)
growth inhibition ([6]; at 11.0 µM): -68%
growth inhibition ([6]; at 33.0 µM): 74% (active)
growth inhibition [6, 18]: 92% (active)
growth inhibition ([6]; at 50.0 µM): 51.1%
growth inhibition ([6]; at 100.0 µM): 90% (active)
growth inhibition ([7]; at 1.2 µM): -32%
growth inhibition ([7]; at 3.7 µM): -37%
growth inhibition ([7]; at 11.0 µM): -35%
growth inhibition ([7]; at 33.0 µM): 85% (active)
growth inhibition ([7]; at 100.0 µM): 92% (active)
growth inhibition [8, 17]: -23%
growth inhibition [8, 18]: 34%
growth inhibition ([8]; at 50.0 µM): 71.3% (active)
growth inhibition ([9]; at 1.2 µM): -44%
growth inhibition ([9]; at 3.7 µM): -22%
growth inhibition ([9]; at 11.0 µM): -27%
growth inhibition ([9]; at 33.0 µM): 63%
growth inhibition ([9]; at 100.0 µM): 80% (active)
growth inhibition [10, 17]: 44%
growth inhibition [10, 18]: 53%
growth inhibition ([10]; at 50.0 µM): 46.2%
growth inhibition ([11]; at 1.2 µM): -14%
growth inhibition ([11]; at 3.7 µM): -17%
growth inhibition [11, 17]: 20%
growth inhibition ([11]; at 11.0 µM): 26%
growth inhibition ([11]; at 33.0 µM): 84% (active)
growth inhibition [11, 18]: 64%
growth inhibition ([11]; at 50.0 µM): 79% (active)
growth inhibition ([11]; at 100.0 µM): 90% (active)
growth inhibition ([12]; at 1.2 µM): -19%
growth inhibition ([12]; at 3.7 µM): -40%
growth inhibition ([12]; at 11.0 µM): -10%
growth inhibition ([12]; at 33.0 µM): 75% (active)
growth inhibition ([12]; at 100.0 µM): 92% (active)
growth inhibition ([13]; at 1.2 µM): -43%
growth inhibition ([13]; at 3.7 µM): -29%
growth inhibition ([13]; at 11.0 µM): -19%
growth inhibition ([13]; at 33.0 µM): 62%
growth inhibition ([13]; at 100.0 µM): 89% (active)
growth inhibition ([14]; at 1.2 µM): -53%
growth inhibition ([14]; at 3.7 µM): -56%
growth inhibition ([14]; at 11.0 µM): -29%
growth inhibition ([14]; at 33.0 µM): 76% (active)
growth inhibition ([14]; at 100.0 µM): 90% (active)
growth inhibition [15, 17]: 99% (active)
growth inhibition [15, 18]: 92% (active)
growth inhibition ([15]; at 50.0 µM): 73.5% (active)
growth inhibition ([16]; at 1.2 µM): -23%
growth inhibition ([16]; at 3.7 µM): -46%
growth inhibition ([16]; at 11.0 µM): -27%
growth inhibition ([16]; at 33.0 µM): 79% (active)
growth inhibition ([16]; at 100.0 µM): 90% (active)

From PubChem BioAssay (NCI)
